Assay results: PubChem BioAssay (EPA / NIEHS)
Values joined by “and” are separate entries in the source; they are usually repeats but may differ in a detail not shown here. Equal values may be shown once. Active and inactive are the calls of the source. The calls were made as follows: active = hit-call score of the fitted dose curve at least 0.9, where 1 is the maximum; inactive = score below 0.9.

target: Bile acid receptor (Homo sapiens) (UniProt Q96RI1); test: ATG_IR1_CIS: Attagene CIS-FACTORIAL HepG2 Assay for human Nuclear Receptor Subfamily 1 Group H Member 4 (NR1H4), IR1 submotif (AID 2282946); settings: IR1 reporter transcription, actives raise or lower the signal
Sequence (Q96RI1 whole entry, looked up): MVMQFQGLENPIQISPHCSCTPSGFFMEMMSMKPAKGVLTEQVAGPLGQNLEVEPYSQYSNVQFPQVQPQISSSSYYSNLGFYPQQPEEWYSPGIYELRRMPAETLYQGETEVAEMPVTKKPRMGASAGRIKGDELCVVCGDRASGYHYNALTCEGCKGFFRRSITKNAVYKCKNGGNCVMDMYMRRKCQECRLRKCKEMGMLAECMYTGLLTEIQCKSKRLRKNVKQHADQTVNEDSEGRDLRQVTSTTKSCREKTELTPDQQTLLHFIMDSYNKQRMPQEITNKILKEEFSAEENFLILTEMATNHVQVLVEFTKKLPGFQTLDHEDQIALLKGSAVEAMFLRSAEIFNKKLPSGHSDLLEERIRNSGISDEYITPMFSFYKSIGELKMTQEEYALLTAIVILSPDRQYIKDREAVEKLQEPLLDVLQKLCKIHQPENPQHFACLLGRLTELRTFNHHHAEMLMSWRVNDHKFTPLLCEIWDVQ
Summary of the method: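 Fluorescence of capillary-separated, HpaI-digested RT-PCR reporter products gave IR1-element mRNA induction in HepG2 cells 24 h after dosing. Endogenous transcription factors drove the cis-regulated reporters; activity was fitted bidirectionally against DMSO.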

Row | Structure (SMILES) | outcome | AC50
1 | O=S1(=O)OC(c2cc(Br)c(O)c(Br)c2)(c2cc(Br)c(O)c(Br)c2)c2ccccc21 | inactive | –
2 | Cc1cc(Cl)ccc1OCCCC(=O)O | inactive | –
3 | C#C[C@]1(O)CC[C@H]2[C@@H]3CCC4=CC(=O)CC[C@]4(C)[C@H]3CC[C@@]21C | inactive | –
4 | C[C@@H]1O[C@@H](O[C@H]2C[C@@H](O)[C@]3(CO)[C@H]4[C@H](O)C[C@]5(C)[C@@H](C6=CC(=O)OC6)CC[C@]5(O)[C@@H]4CC[C@]3(O)C2)[C@H](O)[C@H](O)[C@H]1O | inactive | –
5 | C[N+](C)(C)Cc1ccccc1 | inactive | –
6 | COP(=S)(OC)Oc1cc(Cl)c(I)cc1Cl | inactive | –
7 | O=c1oc2ccccc2c(O)c1C(CC(O)c1ccc(-c2ccc(Br)cc2)cc1)c1ccccc1 (centres undefined) | – | 50.1 µM (active) and 43.6 µM (active)
8 | CN(N=O)C(N)=O | inactive | –
9 | O=S(=O)(F)C(F)(F)C(F)(F)C(F)(F)C(F)(F)F | inactive | –
10 | OCC(c1ccc(Cl)cc1)c1ccc(Cl)cc1 | – | 49.9 µM (active)
11 | CCCCC(CC)C(=O)Cl (centres undefined) | inactive | –
12 | C=CC(F)(C(F)(F)F)C(F)(F)C(F)(F)F (centres undefined) | inactive | –
13 | CN(C)CCN(C)C | inactive | –
14 | CCCCS(=O)(=O)Cl | inactive | –
15 | Fc1cccc(Cl)c1CCl | inactive | –
16 | Nc1ncn[nH]1 | inactive | –
17 | CCCCOC(C)=O | inactive | –
18 | CC(=O)C(F)(F)C(F)(F)F | inactive | –
19 | C#CCOC(=O)/C=C(C)/C=C/CC(C)CCCC(C)C (centres undefined) | inactive | –
20 | OC(Cc1ccccc1Cl)(Cn1cncn1)C1(Cl)CC1 (centres undefined) | inactive | –

Row | Structure (SMILES) | outcome | AC50
21 | Cc1cc(C(F)(C(F)(F)F)C(F)(F)F)ccc1NC(=O)c1cccc(I)c1C(=O)NC(C)(C)CS(C)(=O)=O | inactive | –
22 | CCOc1ccc(N)cc1 | inactive | –
23 | O=C(NC(=O)c1c(F)cccc1F)Nc1cc(Cl)c(Oc2ncc(C(F)(F)F)cc2Cl)c(Cl)c1 | inactive | –
24 | CN(N=O)c1ccc([N+](=O)[O-])cc1 | inactive | –
25 | CCOC(=O)C(SP(=S)(OC)OC)c1ccccc1 (centres undefined) | inactive | –
26 | COC(F)(C(F)(F)C(F)(F)F)C(F)(C(F)(F)F)C(F)(F)F (centres undefined) | inactive | –
27 | OC(Cc1ccccc1Cl)(Cn1[nH]cnc1=S)C1(Cl)CC1 (centres undefined) | inactive | –
28 | CC(F)(F)CC(F)(F)F | inactive | –
29 | O=C/C(Cl)=C(/Cl)C(=O)O | – | 46 µM (active)
30 | COc1nn(C(=O)NS(=O)(=O)c2ccccc2OC(F)(F)F)c(=O)n1C | inactive | –
31 | Cc1ccc(CCl)cc1 | inactive | –
32 | Cl[C@H]1OCCO[C@@H]1Cl | inactive | –
33 | NC(=O)CCl | inactive | –
34 | CC(C)[C@@H](Nc1ccc(C(F)(F)F)cc1Cl)C(=O)OC(C#N)c1cccc(Oc2ccccc2)c1 (some centres undefined) | inactive | –
35 | Cc1cc(C(C)(C)c2ccc(O)c(C)c2)ccc1O | inactive | –
36 | CC1(C)[C@H](C(=O)O[C@H](C#N)c2cccc(Oc3ccccc3)c2)[C@@H]1/C=C(\Cl)C(F)(F)F | inactive | –
37 | ClCCCCl | inactive | –
38 | Cc1ccccc1OP(=O)(Oc1ccccc1)Oc1ccccc1 | – | 23.7 µM (active)
39 | CCN(N=O)C(N)=O | inactive | –
